Sm TGR inh = inhibitors of Schistosoma mansoni thioredoxin glutathione reductase. Q962Y6. purified TGR, DTNB reduction, TNB absorbance 405 nm. Potency, µM (highest dose often 114 µM), for inactives: at the top dose activity change, negative = inhibition, usual class: inhibitors. hit rate 3% among 360,000. AID 485364; further: potency means the concentration at half of the fitted maximal effect; on the % scale 0 is the no-effect control and ±100 the full control effect; nearly all actives have a fitted effect of over 60% in size
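First, TGR (20 nM dispensed) and NADPH were mixed with compound. Second, a 15 min room-temperature incubation followed. Third, further NADPH and then DTNB were added to start the reaction. Finally, TNB absorbance was monitored kinetically.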
RE007 growth inh = less growth of the S. pombe RE007 Vpr strain; S. pombe RE007 Vpr strain, BacTiter-Glo ATP luminescence, 24 h; Potency, µM (series often up to 92.2 µM), inactives show at the top dose activity change, negative = less growth, usual class: inhibitors; hit rate 0.21% among 360,000; AID 651644; active means well fitted falling curve with a large enough effect; inconclusive means small, poorly fitted or top-dose-only effect; inactive means no such curve, though single readings can be large or run the other way; further: potency means the concentration at half of the fitted maximal effect; on the % scale 0 is the no-effect control and ±100 the full control effect; nearly all actives have a fitted effect of over 50% in size
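Fission yeast strain RE007, carrying one chromosomally integrated HIV-1 vpr copy, was seeded at OD 0.01 in PMG+AL medium with 23 nL pinned compound. After 24 h at 30 °C and 99% humidity, viability was read by BacTiter-Glo luminescence.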
TbPYK inhibitor = T. brucei pyruvate kinase inhibition; AID 624173; hit rate 0.12% among 410,000; TbPYK enzyme, Kinase-Glo Plus ATP luminescence, 45 min; Potency, µM (series often up to 76.8 µM), for the others: at the top dose activity, negative = inhibition, actives largely listed as inhibitors; Q57TT1; further: potency means the concentration at half of the fitted maximal effect; on the % scale 0 is the no-effect control and ±100 the full control effect; nearly all actives have a fitted effect of over 50% in size
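Glycolytic pyruvate kinase of T. brucei was incubated with substrate, test compound and 130 uM ADP for 45 minutes at room temperature. Luminescent Kinase-Glo Plus signal was measured after 10 minutes.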
SARS PLpro yeast-1 = blocks SARS-CoV papain-like protease in a yeast assay. S. cerevisiae expressing SARS-CoV PLpro, growth rescue. Potency, µM (titrated, usually from 32.9 µM), inactives show at the highest dose activity, positive = growth rescue, usual class: activators. hit rate 0.19% among 330,000. AID 485353; calls by dose curve; further: potency means the concentration at half of the fitted maximal effect; 0% is about no effect; nearly all actives have a fitted effect of over 55% in size
AmpC detergent = inhibitors of E. coli AmpC beta-lactamase with detergent; AmpC hydrolysis of nitrocefin, absorbance 480 nm, 0.01% Triton; Potency, µM (titrated, usually from 114 µM), without a hit: at the highest dose activity change, negative = inhibition, hits mostly inhibitors; hit rate 0.041% among 370,000;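 further: potency means the concentration at half of the fitted maximal effect; 0% = no-compound wells and -100% = no-enzyme wells; nearly all actives have a fitted effect of over 25% in size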
Target sequence (P00811 whole entry, looked up): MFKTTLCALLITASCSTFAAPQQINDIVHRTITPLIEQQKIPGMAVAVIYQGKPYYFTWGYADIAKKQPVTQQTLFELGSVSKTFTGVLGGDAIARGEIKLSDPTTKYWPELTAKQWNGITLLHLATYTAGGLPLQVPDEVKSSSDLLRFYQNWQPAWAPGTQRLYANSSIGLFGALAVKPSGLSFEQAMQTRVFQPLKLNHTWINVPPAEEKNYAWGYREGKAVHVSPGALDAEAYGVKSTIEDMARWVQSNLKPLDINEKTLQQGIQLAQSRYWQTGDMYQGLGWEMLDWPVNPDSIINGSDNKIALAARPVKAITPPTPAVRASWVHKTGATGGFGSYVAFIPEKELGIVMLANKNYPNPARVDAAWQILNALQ
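AmpC (5.3 nM in the dispensed reagent) in 20 mM phosphate pH 7.0 with 0.01% (detergent screen) or 0.0001% Triton X-100 was preincubated with compounds for 15 min at room temperature. Nitrocefin was then added from an 800 uM solution, and hydrolysis was followed at 480 nm.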
AmpC no deterg = inhibitors of E. coli AmpC beta-lactamase without detergent | P00811 | AmpC nitrocefin hydrolysis, absorbance 480 nm, 0.0001% Triton | Potency, µM (highest dose often 57.1 µM), for inactives: at the highest dose activity change, negative = inhibition, hits mostly inhibitors | hit rate 0.52% among 330,000;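 further: potency means the concentration at half of the fitted maximal effect; plate controls were no compound for no effect and no enzyme for full effect; nearly all actives have a fitted effect of over 20% in size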
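AmpC (5.3 nM in the dispensed reagent) in 20 mM phosphate pH 7.0 with 0.01% (detergent screen) or 0.0001% Triton X-100 was preincubated with compounds for 15 min at room temperature. Nitrocefin was then added from an 800 uM solution, and hydrolysis was followed at 480 nm.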
SARS PLpro yeast-2 = Validates SARS-CoV PLpro inhibitor hits in yeast. shares compounds with SARS PLpro yeast-1. yeast expressing SARS-CoV PLpro, growth phenotype rescue. calls only. hit rate 19% among 1,000; call rule not given here
* hit, by the source's call; i = inactive; ? = inconclusive; . = no result given; + = active, no number; [ ] = remark or other dose. Only some compounds are listed: those with a hit (about 3.3% of all), similar ones and a draw of the others. Unless noted, the call rests on the fitted dose curve; in most records, active means well fitted curve in the direction sought with a large enough effect; inconclusive means small, poorly fitted or top-dose-only effect, or another doubt; inactive means no such curve, though single readings can be large; an effect the other way counts as inactive or inconclusive.

SMILES | Sm TGR inh | RE007 growth inh | TbPYK inhibitor | SARS PLpro yeast-1 | AmpC detergent | AmpC no deterg | SARS PLpro yeast-2
O=C(CC1C(=O)NCCN1Cc1ccc(-c2ccccc2)cc1)NC1CCC1 (stereo not drawn) | ? | 6% | 3% | 19% | -7% | 120% | .
CS(=O)(=O)Nc1ccc(C2=NN(C(=O)c3ccco3)C(c3ccco3)C2)cc1 (stereo not drawn) | ? | 36% | -11% | -7% | -4% | -8% | .
CC(C)CC(=O)Nc1ccccc1OCc1cc(=O)n2ccccc2n1 | 1% | . | -4% | . | -2% | . | .
O=Cc1c(Sc2ccccc2)nc2ccccn2c1=O | -14% | 2% | ? | ? | 0% | -9% | i
COc1ccccc1NC(=S)NNC(=O)c1nn(C)c(C)c1Br | 0% | -1% | -27% | 16µM* | 3% | -20% | i
CCSc1nnc(NC(=O)C(Cc2ccccc2)n2cccc2)s1 (stereo not drawn) | -31% | -6% | -3% | ? | -16% | -24% | i
CCN(CC)C(=O)C(C)N(C#N)c1nc(Cl)nc(N(C)C)n1 (stereo not drawn) | 0% | -11% | -3% | 0% | 7% | -3% | .
Cn1c(=O)c(Cc2ccccc2)c(O)c2ccccc21 | -22% | -4% | -3% | 10µM* | 1% | -4% | ?
CCOC(=O)c1c(-c2ccccc2)oc2ccc(NS(=O)(=O)c3cc(C)c(C)cc3C)cc12 | 4% | . | -2% | . | 21% | . | .
O=C1CC(c2ccccc2)Oc2cc(O)cc(O)c21 (stereo not drawn) | -7% | -11% | 6% | -2% | 4% | -47% | .

Compound activity: PubChem, National Center for Advancing Translational Sciences (NCATS)
